Gli-Sufu block: antagonists of Gli-Sufu signaling; Sufu-KO-LIGHT fibroblasts, Gli luciferase reporter luminescence; inhibition, % at 5 µM; 340,000 tested, 0.74% active; AID 588413;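 active = inhibition above about 55%, limit read from the data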;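 also: 0% = DMSO-treated cells and 100% = wells with medium but no cells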
Beta cell apopt: beta cell apoptosis inhibition; AID 435005; protection from apoptosis, % (test concentration not listed); 300,000 tested, 0.8% active; INS-1E cytokine-induced death, ATP luminescence, 48 h; percent of positive-control rescue, neutral wells zero;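 active = Every replicate reaches about 75%, or at least half do and their mean reaches it too, limit read from the data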;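 also: 0% = cytokine-treated negative control wells and 100% = positive control rescue; higher means more ATP so stronger rescue from cytokine killing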
NR3A LBD binder: modulates the human NR3A ligand-binding domain | NR3A LBD differential scanning fluorimetry, Tm shift; 0% = protein alone, 100% = glycine-bound protein | Tm shift relative to glycine control, % at 25 µM | 340,000 tested, 2.5% active | AID 1259313;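 active = melting temperature shift of at least 10% of the positive control shift, at one fixed dose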
Mdm2 MdmX PPI: disrupts the human Mdm2-MdmX interaction | O15151+Q00987 | SaOS-2 split-luciferase Mdm2/MdmX complementation, luminescence | inhibition, % at 8 µM | 330,000 tested, 3% active | AID 485346;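 active = inhibition of at least 50% at 8 µM in the primary screen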
Target sequence (O15151 whole entry, looked up): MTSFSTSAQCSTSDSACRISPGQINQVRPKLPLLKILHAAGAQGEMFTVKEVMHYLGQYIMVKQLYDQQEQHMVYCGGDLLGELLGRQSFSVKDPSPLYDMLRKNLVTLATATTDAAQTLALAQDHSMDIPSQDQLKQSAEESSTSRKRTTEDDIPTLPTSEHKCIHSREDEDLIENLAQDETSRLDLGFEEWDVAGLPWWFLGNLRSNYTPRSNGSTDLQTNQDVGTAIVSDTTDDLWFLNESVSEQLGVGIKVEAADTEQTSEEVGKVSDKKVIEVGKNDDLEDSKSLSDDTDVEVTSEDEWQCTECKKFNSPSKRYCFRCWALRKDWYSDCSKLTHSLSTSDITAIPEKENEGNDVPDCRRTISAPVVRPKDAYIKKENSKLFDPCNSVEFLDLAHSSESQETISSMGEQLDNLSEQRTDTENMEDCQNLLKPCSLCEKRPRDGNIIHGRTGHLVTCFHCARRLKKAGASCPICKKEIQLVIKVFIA
Target sequence (Q00987 whole entry, looked up): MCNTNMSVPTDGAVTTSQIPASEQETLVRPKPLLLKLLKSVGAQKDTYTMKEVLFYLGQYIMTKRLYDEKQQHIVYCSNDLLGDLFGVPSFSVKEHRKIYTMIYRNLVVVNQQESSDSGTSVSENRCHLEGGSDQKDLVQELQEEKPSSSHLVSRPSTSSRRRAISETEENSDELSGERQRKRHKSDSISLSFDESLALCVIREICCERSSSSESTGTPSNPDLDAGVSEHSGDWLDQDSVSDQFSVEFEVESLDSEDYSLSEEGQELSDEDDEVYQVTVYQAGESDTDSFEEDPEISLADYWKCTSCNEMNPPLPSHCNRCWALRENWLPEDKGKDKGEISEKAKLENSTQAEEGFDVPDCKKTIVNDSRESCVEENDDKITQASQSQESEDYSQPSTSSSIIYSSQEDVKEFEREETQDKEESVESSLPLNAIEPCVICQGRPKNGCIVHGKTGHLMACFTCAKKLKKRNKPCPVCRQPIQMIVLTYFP
MPTP inh: inhibitors of mitochondrial permeability transition pore; isolated mouse mitochondria, Ca2+ swelling absorbance, 30 min; inhibition, % at 10 µM; 360,000 tested, 1.4% active;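 active = inhibition of 50% or more, scaled per plate between neutral and stimulator controls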;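 also: 0% = DMSO wells given calcium and 100% = 1 mM EGTA wells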
CSC inhib: blocks cancer stem cells | inhibition, % at 7.5 µM | AID 2717 | 300,000 tested, 1.1% active | cancer stem cell-like cells viability, luminescence; in the data active = inhibition above about 75%; tested in HMLE shEcad cells
MPTP counter: Rhodamine 123 counter-screen of mitochondrial pore hits; inhibition, % at 10 µM; shares compounds with MPTP inh; 5,000 tested, 78% active; isolated mitochondria, membrane potential, Rhodamine 123 fluorescence; AID 624504; in the data active = inhibition above about 22%;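 also: 0% = DMSO vehicle and 100% = positive control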
MPTP swell DR: dose response confirmation of mitochondrial permeability transition pore inhibitors; shares compounds with MPTP inh; isolated mitochondria swelling, absorbance; IC50, µM; 780 tested, 58% active; AID 651561; in the data active = IC50 below about 20 µM
MPTP cs DR: active in counter-screen for permeability transition pore inhibitors; shares compounds with MPTP inh; isolated mitochondria counterscreen, fluorescence read-out; IC50, µM; 780 tested, 49% active; in the data active = IC50 below about 80 µM
* marks the source's active call; other numbers are inactive results; i = inactive; . = not tested or not shown. Hits are enriched below; roughly 6.6% of the tested compounds scored in any of these assays.

SMILES	Gli-Sufu block	Beta cell apopt	NR3A LBD binder	Mdm2 MdmX PPI	MPTP inh	CSC inhib	MPTP counter	others
O=C(Nc1ccc(Br)c(C(F)(F)F)c1)c1ccccc1	-24	11	8	-11	100*	24	89*
Cc1ccc(CC2SC(N=C(N)N)=NC2=O)cc1 (stereo not drawn)	4	-5	0	16	1	4	.
CSc1cccc(NC(=O)/C=C/c2cccc(Cl)c2)c1	-72	-1	67*	-146	73*	.	82*
CN1CCN(CCCC(=O)c2ccc(C3CCCC3)cc2)CC1	-4	0	0	-3	79*	56	-2	MPTP swell DR=5.9*;MPTP cs DR=19*
O=C(OCCOCCN=C1NS(=O)(=O)c2ccccc21)c1ccccc1Br	15	-1	4	3	0	.	.
N#Cc1c(C(F)(F)F)cc(-c2cccc(Cl)c2)[nH]c1=O	10	0	-11	-17	94*	37	89*
FC(F)(F)c1cccc(NC(=S)NC2CCCC2)c1	2	2	-2	10	100*	.	83*
O=C(Nc1cccs1)Nc1ccc(Br)cc1F	16	2	21*	-42	82*	19	80*
Cc1cc(C)c(-c2csc(Cc3nc(-c4cc5ccccc5oc4=O)cs3)n2)cc1C	20	1	2	33	53*	30	10	MPTP swell DR=6.3*;MPTP cs DR=7.8*
Cc1ccc(C)c(N=Cc2c(O)c3ccccc3oc2=O)c1	-16	.	2	29	1	-10	.
COc1ccc(/C=C(/NC(=O)c2ccco2)C(=O)NCc2ccco2)cc1OC	-2	4	2	4	1	10	.
COc1ccc2c(c1)c(=O)oc1cc(OCC(=O)NC3CCCCC3)ccc12	7	2	-11	12	34	-3	.
COc1ccc(CCNCc2ccc(OCc3ccccc3)cc2)cc1	-10	2	1	-4	98*	53	-2	MPTP swell DR=4.4*;MPTP cs DR=28*
COc1ccc(/C=N/NC(=O)c2nonc2N)cc1OC	-13	-5	0	-6	3	-16	.
CCC(=NC(C)c1ccccc1)c1c(O)n(C)c(=O)n(C)c1=O (stereo not drawn)	40	43	1	25	67*	2	33*
COc1ccc2sc(-c3ccc(N(C)C)cc3)c(-c3cnc(OC)nc3)c2c1	-3	-4	0	-34	1	71	.
O=C(Nc1cccc(Cl)c1)NC1(C(=O)NCc2cccs2)CCCCC1	-6	-1	1	24	81*	-2	74*
N=c1c(S(=O)(=O)c2ccccc2)cc2c(=O)n3ccccc3nc2n1CCCN1CCOCC1	32	.	-1	-5	2	-4	.
COc1ccc(Cc2nc3ccc(C(=O)NCCc4cccc(C)n4)cc3o2)cc1	-11	-6	2	17	0	0	.
CN(c1ccccc1)S(=O)(=O)c1cc(C(=O)NCCCn2ccnc2)ccc1Cl	2	3	-1	19	2	.	.
CC1CCC(NC(=O)COc2ccc(C(=O)c3ccccc3)cc2)CC1 (stereo not drawn)	5	1	2	11	70*	-2	65*
Cc1ccc(S(=O)(=O)CC(=O)N(CCCN(C)C)c2nc3ccc(C)cc3s2)cc1	28	-5	1	8	90*	7	-12	MPTP swell DR=4.5*;MPTP cs DR=75*
O=C(CSc1nnc(-c2ccccc2)c(-c2ccccc2)n1)NCc1ccco1	-3	-7	-1	-6	0	-1	.
Cc1cc2nc(-c3cccc(Cl)c3)c(CC(C)(C)C)n2c(C)c1Br	.	.	.	.	3	.	.
COc1cccc(OC)c1C(=O)OCC(=O)NCCNC(=O)COC(=O)c1c(OC)cccc1OC	.	.	.	.	-1	.	.
SMILES	Gli-Sufu block	Beta cell apopt	NR3A LBD binder	Mdm2 MdmX PPI	MPTP inh	CSC inhib	MPTP counter	others
COCCn1c(SCc2csc(-c3ccccc3)n2)nc2ccccc21	13	1	-2	21	70*	-7	41*
Cc1nn(-c2ccccc2)c(Cl)c1/C=N/Nc1ccc(Cl)c(C(=O)O)c1	-80	-7	-22	-273	-1	1	.
O=[N+]([O-])c1ccccc1CNc1ccc(F)c(Cl)c1	-3	-1	-5	28	76*	-7	80*
O=C(c1ccco1)N1c2ccccc2Sc2ccccc21	5	-4	-2	41	5	-7	.
CCCCn1c(SCC(=O)c2ccccc2)nc2ccsc2c1=O	8	3	1	11	64*	13	10	MPTP swell DR=i;MPTP cs DR=>80
COc1ccc(C2CC(c3ccccc3)=NN2c2ccc(N)cc2)cc1 (stereo not drawn)	10	7	-5	28	73*	5	71*
CC1(C(=O)NCc2ccccn2)CCN1C(=O)Cc1ccc(Cl)cc1Cl (stereo not drawn)	.	.	.	.	-1	.	.
COC(=O)C[C@H]1CC[C@@H](NC(=O)Nc2ccc(C(F)(F)F)cc2)[C@@H](CO)O1	.	.	.	.	0	.	.
CCCN(C(=O)c1ccc(OCC(C)C)cc1)c1c(N)n(Cc2ccccc2)c(=O)[nH]c1=O	-6	-4	-2	1	0	-3	.
Cc1cccc(NC(=O)COc2ccccc2C(=O)NC(C)c2ccccc2)c1 (stereo not drawn)	10	10	-2	28	3	-2	.
COc1ccc(S(=O)(=O)N2CCOCC2)cc1NC(=O)/C=C/c1ccccc1	0	.	2	13	0	.	.
COc1ccc(-c2csc(NC(CO)c3nc4ccccc4n3CCCO)n2)cc1 (stereo not drawn)	10	-14	-1	-11	-1	-10	.
COc1ccc(/C=N/NC(=O)NC23CC4CC(CC(C4)C2)C3)c(OC)c1	-14	-5	-6	-7	0	-1	.
CCN(CC)c1ccc(NC(=O)c2cc(Cl)ccc2OC)cc1	8	5	-8	35	99*	49	-17	MPTP swell DR=14*;MPTP cs DR=>80
CCOC(=O)Cc1csc(NC(=O)Nc2ccc(Cl)cc2)n1	-6	.	-7	9	74*	.	77*
Cn1nc(-c2ccc(Cl)cc2)c2cc(C(=O)NCCCN3CCOCC3)sc21	10	12	0	17	74*	79*	-12
O=C(Nc1ccc(C(=O)O)cc1)Nc1cccc([N+](=O)[O-])c1	-1	.	1	13	81*	.	76*
Cc1ccc(NC(=O)CCC(=O)c2ccc(F)cc2)cc1Cl	6	-3	-2	-15	-2	-6	.

Assay outcomes: PubChem, several laboratories
